FBPA coupling cs – coupling enzyme interference in Giardia aldolase counter-screen | coupling enzyme system counterscreen, AmpLite Red fluorescence | activity change, negative = inhibition, % at 58.2 µM, hits read low | 290,000 compounds, 0.67% hits | AID 2472; in the data active = activity change below about -30%; note: % is set by controls: 0 for no effect and ±100 for the full control effect
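Counterscreen lacking aldolase: glyceraldehyde-3-phosphate coupling-enzyme reagent preincubated 10 min at RT with compound (at 57.5 uM final), then substrate/coupling system with AmpLite Red added; fluorescence read at 525/598 nm after 20 min RT.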
TSHR antagonist – blocks TSH signaling through the human TSH receptor | P16473 | TSHR-expressing cells, TSH-stimulated cAMP HTRF, 2 h; active compounds read low | activity change, negative = inhibition, % at 11.5 µM | 330,000 compounds, 0.2% hits | AID 504810;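 active = activity change below a set negative limit, meaning inhibition stronger than a set level, cut at about -70% in these data; inconclusive = activity change between two set negative limits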; note: % is set by controls: 0 for no effect and ±100 for the full control effect
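Competitive HTRF cAMP read-out (cryptate anti-cAMP antibody, cAMP-d2; 30 min, room temperature) in freshly harvested TSHR cells. Compounds added before TSH at EC80 (4nM final), followed by 2 hours' incubation at 37 deg C.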
TR SRC2 fluor cs – alters Texas Red total fluorescence, flagging assay interference; 280,000 compounds, 0.29% hits; Potency, µM (titrated, usually from 106 µM), for inactives: top-dose fluorescence change, negative = quenching; TRb/SRC2 Texas Red total fluorescence interference; active = well fitted curve in either direction with a large enough effect; inconclusive = small, poorly fitted or top-dose-only effect; note: potency is the fitted concentration of half-maximal effect; % is set by controls: 0 for no effect and ±100 for the full control effect
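Human TRβ ligand-binding domain (0.6 uM) and Texas Red SRC2 peptide (20 nM) in Tris buffer with 1 uM T3 and 5% DMSO were incubated with pinned compound for 5 hr at ambient temperature. Total fluorescence was computed as S + 2P (555/632 nm).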
NPSR antagonist – neuropeptide S receptor (human) antagonism, cAMP; Q6W5P4; Potency, µM (highest dose often 38.3 µM), for inactives: at the top dose activity change, negative = inhibition, actives largely listed as inhibitors; 220,000 compounds, 1% hits; AID 1461; CHO-NPSR cells, cAMP TR-FRET, antagonist mode; note: potency is the fitted concentration of half-maximal effect; % is set by controls: 0 for no effect and ±100 for the full control effect; nearly all actives have a fitted effect of over 50% in size
TCR act – T cell receptor activation; primary human leukocytes, anti-CD3, IL-2 HTRF, 48 h; Potency, µM (top dose mostly 9.22 µM), without a hit: at the highest dose activation of IL-2 secretion, hits mostly activators; 330,000 tested, under 10 active; note: % of control where 0% means no effect
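Compounds are tested in HTS on primary human leukocytes co-incubated with a-CD3 beads for 48 hr. IL-2 output is measured by time-resolved FRET.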
TRb SRC2 PPI – inhibitors of human thyroid hormone receptor beta-SRC2 interaction. Potency, µM (top dose mostly 106 µM), for inactives: at the highest dose activity change, negative = inhibition, actives largely listed as inhibitors. 280,000 compounds, 0.065% hits. TRbeta-SRC2 peptide binding, fluorescence polarization; receptor liganded with 1 µM T3;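 note: potency is the fitted concentration of half-maximal effect; plate controls were bound peptide for no effect and peptide without receptor for full effect; nearly all actives have a fitted effect of over 50% in size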
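Each compound concentration gave % activity, normalized to unbound and bound Texas Red SRC2 controls, from polarization read after 5 hr ambient incubation with T3-loaded human TRb LBD.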
* hit, by the source's call; ? = inconclusive; / = not tested or not shown; [ ] = dose if it differs, or a comment. Sampled rows, rich in hits. Any-hit rate of the full collection: about 1%. Unless noted, calls come from the whole dose curve; as a rule, active = well fitted curve in the direction sought with a large enough effect; inconclusive = small, poorly fitted or top-dose-only effect, or another doubt; inactive = no such curve, though single readings can be large; an effect the other way counts as inactive or inconclusive.

SMILES	FBPA coupling cs	TSHR antagonist	TR SRC2 fluor cs	NPSR antagonist	TCR act	TRb SRC2 PPI
COc1ccc(/C=C\c2onc(C)c2S(=O)(=O)N2CCC(C(=O)Nc3ccc(C)cc3C)CC2)cc1	/	/	0%	/	/	-3%
c1ccc2c(c1)CC/C2=N/Nc1nc2ccccc2[nH]1	-20	0	-4%	7.9µM*	4%	13%
O=C(C1CCN(c2ncnc3c2sc2cccc(F)c23)CC1)N1CCCC1	-44*	-28	-1%	10%	/	5%
O=C(O)COc1ccc(C(=O)c2cccs2)c(Cl)c1Cl	22	/	-16%	/	/	-5%
CCOCCOC(=O)c1ccc(NC(=O)/C=C/c2ccc(OC)c(OC)c2)cc1	/	/	0.89µM*[quencher]	/	/	-17%[53 µM]
c1ccc(-c2c(-c3ccccc3)n(Cc3ccco3)c3ncnc(NCCCn4ccnc4)c23)cc1	10	2	4%	25µM*	-26%	-16%
COc1ccc(-n2nc3cc(C)c(N)c(Br)c3n2)cc1	-50*	-24	-28%	-14%[46.1 µM]	0%	?
Cc1ccc(CN2C(=O)c3ccccc3Sc3ccc(C(=O)NCCN4CCOCC4)cc32)cc1	-6	-136*	/	/	12%	/
OCCN1CCN(C(=S)c2ccc(Cl)c(Cl)c2)CC1	-32*	8	-2%	11%[46.1 µM]	3%	-7%
O=C(NC1CCCCC1)c1cc(-c2ccccc2O)on1	-2	-80*	/	/	-5%	/
COc1ccc(NC2=CC(=O)CC(c3ccccc3)C2)c(OC)c1 (configuration not stated)	1	1	-1%	2%[46.1 µM]	-2%	3%
COc1ccc(CS(=O)(=O)/C(Cl)=C(/Cl)C(=O)Nc2ccc(OC)nc2)cc1	0	-43	-1%	6.3µM*	2%	9%
Nc1nnc2c(n1)CCCC2	-30*	-3	-17%	3%[46.1 µM]	2%	-26%
CCc1nc(-c2ccccc2)c2ccccn12	-43*	20	1%	9%	-14%	-11%
Cc1[nH]c(=O)c(C#N)c2c1COC(C)(C)C2	2	5	-4%	20%	-2%	1%
COc1cc([N+](=O)[O-])ccc1NC(=O)NCc1cccnc1	/	-76*	/	/	5%	/
CS(=O)(=O)c1cc([N+](=O)[O-])c(Sc2nc3ccccc3[nH]2)c([N+](=O)[O-])c1	-41*	12	-2%	?	-3%	7%
CCOc1cc(N2CCOCC2)c(OCC)cc1NC(=O)COC(=O)[C@@H]1CCCN1S(=O)(=O)c1ccccc1F	-31*	-10	-1%	-28%	/	-8%
CCCCCCCCCCCCCCCCCC(=O)NCC(COP(=O)([O-])OCC[N+](C)(C)C)OCC (configuration not stated)	/	-10	-18%	?	/	-1%
Cc1cccc(NC(=O)C2CCCN(c3nc4ccccc4s3)C2)c1C (configuration not stated)	/	/	-1%	/	/	-3%
CC1=C(C(=O)Nc2ccc(C)cc2Cl)C2(CCCCC2)OC1=O	/	/	0.0056µM*[quencher]	/	/	-13%
COC(=O)c1c(SCC(=O)Nc2ccccc2OC)[nH]c2ccccc2c1=O	/	/	2%	/	/	15%
COc1ccc2c(c1)C1=C(CC2)C(c2ccc(C)cc2)NC(=S)N1 (configuration not stated)	-3	-18	-1%	-16%	0%	8%
CC1(C)[C@@H]([C@@H](Br)C(Br)(Br)Br)[C@H]1C(=O)O[C@H](C#N)c1cccc(Oc2ccccc2)c1	/	/	2%[201 µM]	/	/	3%[201 µM]
O=[N+]([O-])c1cc(Cl)ccc1Sc1cccc2cccnc12	-23	-3	-2%	-16%[46.1 µM]	-1%	-1%
CCOC(=O)c1cnc(-c2ccccc2)[nH]c1=O	-15	-8	-1%	-6%[46.1 µM]	6%	7%
O=C1C(Nc2ccc(O)cc2)=C/C(=N/S(=O)(=O)c2cccs2)c2ccccc21	-37*	?	-2%	6.3µM*	/	?
Cc1cccc(N/N=C/c2ccc(O)c(O)c2O)c1	-69*	-1	0%	6%	6%	3%
